Laboratory results published in PubChem BioAssay (Tox21).
Records with an inconclusive call do not appear. A call without a number means that no potency is given here. Calls of active or inactive are those of the source. Calls come from the whole dose curve; as a rule, active = well fitted cell-killing curve with a large enough effect in the repeat runs; inconclusive = weak or mixed curves, or effect the other way; inactive = flat fitted curve, though single readings scatter.

Assay: qHTS RealTime-Glo MT Cell Viability Assay in HepG2 cells - 40 hour (AID 1224870); note: nearly all actives have a fitted effect of over 50% in size
Conditions: RealTime-Glo luminescence; series mostly up to 76.8 µM; activity change, negative = cytotoxic: at the top concentration
Summary of the method: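 HepG2 cells (600/well) mixed with RealTime-Glo MT reagent, settled 5 h at 37 C/5% CO2 before compound addition. Nonlytic NanoLuc luminescence from viable-cell prosubstrate reduction read repeatedly during 40 h treatment at 37 C.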

Compound	Potency	activity change, negative = cytotoxic
CCOc1ccccc1C(N)=O	inactive	–
C/C=C/c1ccc(OCC)c(O)c1	inactive	–
Nc1nc(=S)c2[nH]cnc2[nH]1	inactive	–
O=c1n(CC2CO2)c(=O)n(CC2CO2)c(=O)n1CC1CO1 (stereo not given)	inactive	–
CCc1ccc(C(c2ccc(CC)cc2)C(Cl)Cl)cc1	inactive	–
CCC[C@H](N[C@@H](C)C(=O)N1[C@H](C(=O)O)C[C@@H]2CCCC[C@@H]21)C(=O)OCC	inactive	–
O=C1Nc2ccccc2C1(c1ccc(O)cc1)c1ccc(O)cc1	inactive	–
CC[C@]1(O)C[C@@H]2CN(CCc3c([nH]c4ccccc34)[C@@](C(=O)OC)(c3cc4c(cc3OC)N(C)[C@H]3[C@@](O)(C(=O)OC)[C@H](OC(C)=O)[C@]5(CC)C=CCN6CC[C@]43[C@@H]65)C2)C1	inactive	–
CCCCCCC(O)CCCCCCCCCCC(=O)O (stereo not given)	inactive	–
CCN(CC)c1ccc2c(C)cc(=O)oc2c1	inactive	–
NCCO	inactive	–
CC(=O)OCCOCCOCCOC(C)=O	inactive	–
O=C(O)c1cccc(C(=O)O)c1	inactive	–
C=C(C)C1CC=C(C)C(OC(C)=O)C1 (stereo not given)	inactive	–
O=C(Oc1ccccc1)c1ccccc1O	inactive	–
CCC(=O)/C=C/C1C(C)=CCCC1(C)C (stereo not given)	inactive	–
CC(C)(C)NC(=O)[C@@H]1CN(Cc2cccnc2)CCN1C[C@@H](O)C[C@@H](Cc1ccccc1)C(=O)N[C@H]1c2ccccc2C[C@H]1O	inactive	–
COC(=O)/C=C/c1ccccc1	inactive	–
CC(C)(C)NCC(O)c1cc(O)cc(O)c1 (stereo not given)	–	0.114% [at 35.3 µM] (inactive)
Cc1ccnc2c1NC(=O)c1cccnc1N2C1CC1	inactive	–
